Reference: PubChem BioAssay (NCATS)
Inconclusive results are not listed. Active and inactive are the calls of the source. Calls follow the shape of the dose curve; as a rule, active = well fitted curve in the direction sought with a large enough effect; inconclusive = small, poorly fitted or top-dose-only effect, or another doubt; inactive = no such curve, though single readings can be large; an effect the other way counts as inactive or inconclusive.

Assays:
[1] = qHTS assay to identify small molecule inhibitors of chordoma cells - UCH-2 (AID 1259356); also: series mostly up to about 46 µM
[2] = P-glycoprotein substrates identified in KB-8-5-11 adenocarcinoma cell line, qHTS therapeutic library screen (AID 1346987); settings: outcome: dose series up to 44.5 µM; also: series mostly up to about 44 µM; nearly all actives have a fitted effect of over 65% in size
Method in brief: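 Luminescence from CellTiter-Glo, read 5 min after addition, quantified survival of KB-8-5-11 (P-gp-overexpressing) cells exposed to compounds for 72 h. AC50 was derived from concentration-response curves.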

[3] = NS1 protein of Zika virus - qHTS assay to identify small molecule inhibitors in human HEK 293 cells (AID 1347053); also: series mostly up to about 46 µM; nearly all actives have a fitted effect of over 55% in size
Method in brief: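 Compound-treated (1 h pre-infection) HEK 293 cells infected with ZIKV MR766, MOI = 0.5; after 24 h at 37 C, NS1 read by TR-FRET; data normalized to uninfected and infected controls.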

[4] = qHTS of pediatric cancer cell lines to identify multiple opportunities for drug repurposing: Primary screen for TC32 cells (AID 1347089); also: nearly all actives have a fitted effect of over 60% in size
Method in brief: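 Luminescent ATP read-out (CellTiter-Glo) of metabolically active TC32 cells after 48 h exposure. Concentration-response curves came from 11-point (MIPE, 0.78 nM–46 µM) or 8-point (NPC, 0.59 nM–46 µM) primary titrations; follow-up used 11 points.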

[5] = qHTS of pediatric cancer cell lines to identify multiple opportunities for drug repurposing: Primary screen for DAOY cells (AID 1347090); also: series mostly up to about 46 µM; nearly all actives have a fitted effect of over 55% in size
Method in brief: (§1)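 Cell viability, CellTiter-Glo luminescence; 500-1,000 cells/well, 8- or 11-point titration, 48 h compound exposure at 37 degrees C, 5% CO2. Controls: DMSO neutral, bortezomib 2.3 µM final as positive.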

[6] = qHTS of pediatric cancer cell lines to identify multiple opportunities for drug repurposing: Primary screen for SJ-GBM2 cells (AID 1347091)
Method in brief: as §1

[7] = qHTS of pediatric cancer cell lines to identify multiple opportunities for drug repurposing: Primary screen for A673 cells (AID 1347092); also: nearly all actives have a fitted effect of over 45% in size
Method in brief: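 Cell viability of A673 measured by CellTiter-Glo ATP luminescence after 48 hours compound exposure. Dilution series spanned 0.78 nM to 46 µM (MIPE, 11-point) or 0.59 nM to 46 µM (NPC, 8-point); bortezomib 2.3 uM positive control.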

[8] = qHTS of pediatric cancer cell lines to identify multiple opportunities for drug repurposing: Primary screen for SK-N-MC cells (AID 1347093); also: series mostly up to about 46 µM
Method in brief: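 Metabolically active cells were quantified by ATP-dependent luminescence (CellTiter-Glo, 15 min at room temperature) following 48 h treatment. Cells had been plated at 500-1,000 per well and settled for 5 h beforehand.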

[9] = qHTS of pediatric cancer cell lines to identify multiple opportunities for drug repurposing: Primary screen for BT-37 cells (AID 1347094); also: series mostly up to about 57 µM
Method in brief: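 Primary screen of approved and investigational compounds on cells in growth media at 37 degrees C, 5% CO2. MIPE set at 11-point and NPC set at 8-point dilutions; viability scored by ATP-based luminescence at 48 hours.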

Measured: Potency

OC(CCN1CCCC1)(c1ccccc1)C1CCCCC1 (stereo not drawn)
inactive: all assays above

Cc1cc(OI)c(C(C)C)cc1-c1cc(C(C)C)c(OI)cc1C
inactive: all assays above

CCCCCCCCCCCCCCCCN
inactive: all assays above

C=CCSCC1Nc2cc(Cl)c(S(N)(=O)=O)cc2S(=O)(=O)N1 (stereo not drawn)
inactive: all assays above

NC(=O)NC1NC(=O)NC1=O (stereo not drawn)
inactive: all assays above

OCc1ccc(Cl)cc1Cl
inactive: all assays above

CCN(CC)CC1CCCCN1CC(=O)N1c2ccccc2C(=O)Nc2cccnc21 (stereo not drawn)
inactive: all assays above

COc1ccc(-c2cc(=O)c3c(O)cc(O[C@@H]4O[C@H](CO[C@@H]5O[C@@H](C)[C@H](O)[C@@H](O)[C@H]5O)[C@@H](O)[C@H](O)[C@H]4O)cc3o2)cc1O
inactive: all assays above

CCc1cccc(CC)c1NC(=O)CN(CC(=O)O)CC(=O)O
inactive: all assays above

Cc1[nH]c(C)c(Cl)c(=O)c1Cl
inactive: all assays above

CC1(C)[C@@H](OC(=O)CCC(=O)O)CC[C@]2(C)[C@H]3C(=O)C=C4[C@@H]5C[C@@](C)(C(=O)O)CC[C@]5(C)CC[C@@]4(C)[C@]3(C)CC[C@@H]12
inactive: all assays above

CC(C)CCOC(=O)c1ccc(N(C)C)cc1
inactive: all assays above

COc1ccc(C(=O)N2CCN(CC(=O)N3CCOCC3)CC2)cc1
inactive: all assays above

CN[C@@H]1[C@H](O)[C@H](NC)[C@H]2O[C@@]3(O)C(=O)C[C@@H](C)O[C@H]3O[C@@H]2[C@H]1O
inactive: all assays above

CCCCCCCCCCCCCCCCCCO
inactive: all assays above

C/C=C1\[C@H]2C=C(C)C[C@]1(N)c1ccc(=O)[nH]c1C2
inactive: all assays above

CN1CCCN=C1COC(=O)C(O)(c1ccccc1)C1CCCCC1 (stereo not drawn)
not listed: [8]
inactive: all other assays above

C[C@@H](c1ncncc1F)C(O)(Cn1cncn1)c1ccc(F)cc1F (stereo partly drawn)
inactive: all assays above

NC(=O)N[C@@H](CCC(=O)O)C(=O)O
not listed: [8]
inactive: all other assays above

C[C@]1(Cn2ccnn2)[C@H](C(=O)O)N2C(=O)C[C@H]2S1(=O)=O
inactive: all assays above

C[N+](C)(C)CC[N+]1(C)Cc2c(Cl)c(Cl)c(Cl)c(Cl)c2C1
inactive: all assays above

CN/C(=C\[N+](=O)[O-])NCCSCc1csc(CN(C)C)n1
inactive: all assays above

CCOC(=O)[C@H](CCc1ccccc1)N[C@@H](C)C(=O)N1Cc2cc(OC)c(OC)cc2C[C@H]1C(=O)O
inactive: all assays above

O=C1C(c2[nH]c3ccccc3c2O)=Nc2ccccc21
inactive: all assays above

CC(=O)N[C@@H](CC(C)C)C(=O)O
inactive: all assays above
